FadD28 FP inh: blocks FadD28 binding to the bisubstrate probe; fluorescence polarization; inhibition, % at 12.5 µM; actives 0.22% (n = 360,000); in the data active = inhibition above about 8.5%, passing the limit was not always enough
Rv3671c protease: inhibits the M. tuberculosis serine protease Rv3671c | P9WHR9 | inhibition, % at 5.96 µM | actives 0.048% (n = 320,000) | AID 2606; in the data active = inhibition above about 38%;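 also: extracellular domain of Rv3671c used as enzyme; 0% = enzyme with DMSO and 100% = no enzyme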
Target sequence (P9WHR9 whole entry, looked up, the tested form may be a part): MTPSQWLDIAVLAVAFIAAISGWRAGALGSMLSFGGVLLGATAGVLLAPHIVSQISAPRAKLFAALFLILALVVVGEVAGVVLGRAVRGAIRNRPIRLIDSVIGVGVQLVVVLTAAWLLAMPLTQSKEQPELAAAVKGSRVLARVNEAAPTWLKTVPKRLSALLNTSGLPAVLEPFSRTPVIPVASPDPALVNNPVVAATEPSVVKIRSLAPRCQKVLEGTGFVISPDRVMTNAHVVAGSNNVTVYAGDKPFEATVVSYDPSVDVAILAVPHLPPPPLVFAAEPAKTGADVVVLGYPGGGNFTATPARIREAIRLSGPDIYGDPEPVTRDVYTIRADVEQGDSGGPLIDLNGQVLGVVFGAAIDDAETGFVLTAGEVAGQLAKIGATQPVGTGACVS
FBA Mtb inh: Mtb fructose-bisphosphate aldolase inhibition. inhibition, % at 1 µM. P9WQA3. actives 2.3% (n = 360,000). purified M. tuberculosis FBA, fluorescence read-out;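 also: 0% = vehicle and 100% = reference inhibitor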
Mtb BioA inh: BioA (M. tuberculosis) enzyme inhibition; inhibition, % at 9.99 µM; purified M. tuberculosis BioA enzyme, plate reader; actives 0.096% (n = 360,000); in the data active = inhibition above about 40%
GDH-TPI counter-1: inhibits GDH-TPI coupling enzymes, artifact for Mtb FBA screen. GDH-TPI coupled enzyme counterscreen, NADH absorbance. inhibition, % at 4.8 µM. actives 1.2% (n = 360,000). AID 588335; in the data active = inhibition above about 30%;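 also: 0% = DMSO wells and 100% = wells lacking the enzyme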
Mtb FBA inh conf: Mtb FBA inhibition, confirmed; shares compounds with FBA Mtb inh; purified M. tuberculosis FBA, fluorescence read-out; inhibition, % at 1 µM; actives 78% (n = 5,600);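 also: 0% = vehicle wells and 100% = reference inhibitor wells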
GDH-TPI counter-2: counter-screen for M. tuberculosis FBA inhibitors: GDH-TPI coupled enzyme inhibition. shares compounds with FBA Mtb inh. GDH-TPI coupled enzyme counterscreen, fluorescence. inhibition, % at 1 µM. actives 81% (n = 5,600); in the data active = inhibition above about 10%
Numbers without * were called inactive; nt = no result shown; + = active, no number. Compounds with a hit are over-represented: about 3% of the library has one in this group of screens. Rule as the data show it, unless noted: active = inhibition above about 27%; inactive = the rest.

SMILES	FadD28 FP inh	Rv3671c protease	FBA Mtb inh	Mtb BioA inh	GDH-TPI counter-1	Mtb FBA inh conf	GDH-TPI counter-2
COc1ccccc1N1CCN(C(=O)c2coc(=O)c(Br)c2)CC1	-3	-6	84*	-1	15	+	+
CCN(CC)C(=O)Cc1c(O)c2ccccc2[nH]c1=O	-2	19	29*	-1	19	98*	70*
CN1c2ccccc2Oc2nnc(N3CCN(Cc4ccccc4)CC3)cc21	-2	4	57*	1	6	87*	82*
C/C(=N\NC(=O)c1ccncc1)c1cc2ccccc2oc1=O	-4	2	-2	nt	2	nt	nt
C[C@H]1CN([C@@H](C)CO)C(=O)c2cc(NC(=O)NC3CCCCC3)ccc2O[C@@H]1CN(C)C(=O)NC1CCCCC1	nt	nt	nt	1	nt	nt	nt
CNC(=O)C[C@@H]1CC[C@H]2[C@@H](COC[C@H](O)CN2C(=O)Nc2cccc(OC)c2)O1	nt	nt	nt	1	nt	nt	nt
Fc1cccc(Cc2c(-c3cccc(Cl)c3)nc3ccc(Cl)cn23)c1	-4	nt	3	0	nt	nt	nt
COc1ccc2[nH]c(C(=O)NCc3ccc4c(c3)OCO4)cc2c1	0	-6	39*	0	11	5	-2
CCC(=O)N(CCc1ccccc1)Cc1cc2cc3c(cc2[nH]c1=O)OCO3	-2	-5	40*	0	14	36*	26*
Nc1ccccc1C(=O)Nc1nccs1	-1	-3	55*	0	7	128*	84*
OC(c1ccc(F)cc1)c1ncc(-c2cccc3ccccc23)[nH]1 (stereo unspecified)	-4	nt	49*	0	-4	5	-4
COc1ccc2oc(C(=O)OCC(=O)Nc3ccccc3)c(C)c2c1	0	-8	33*	-1	5	+	168*
COc1ccccc1-n1c(SCc2cc(=O)oc3cc(O)ccc23)nc2ccccc2c1=O	-3	-51	72*	nt	8	2	2
O=c1c2[nH]c3ccccc3c2ncn1CCN1CCCCC1	-2	-4	7	2	-8	nt	nt
CCOc1cc(S(=O)(=O)NCCc2ccccc2C)c(OCC)cc1-n1cnnn1	-6	-1	51*	3	7	22	12*
C/C=C/c1ccc([C@H]2[C@H](CO)N3CCCCN(S(=O)(=O)c4cccc(C)c4)C[C@@H]23)cc1	nt	nt	nt	3	nt	nt	nt
N#Cc1cccnc1N1CCC(C(N)=O)CC1	-3	4	30*	nt	9	50*	38*
C/C=C/c1ccc([C@H]2[C@@H](C#N)N(C(=O)Cc3ccccn3)[C@@H]2CO)cc1	nt	nt	nt	-2	nt	nt	nt
COCC(=O)Nc1ccc2c(c1)OC[C@H](C)N(CCC(F)(F)F)C[C@@H](C)[C@H](OC)CN(C)C2=O	nt	nt	nt	1	nt	nt	nt
COc1cc(OC)cc(-c2sc3ccc(OC)cc3c2C#CCO)c1	-12	-28	8	0	1	nt	nt
CCOC(=O)C1CCN(S(=O)(=O)c2ccc3c4c(cccc24)C(=O)N3)CC1	-1	0	41*	0	4	+	+
CS(=O)(=O)Nc1ccc(-c2cncc3nccn23)cc1	0	nt	63*	-1	35*	65*	56*
O=C1c2ccccc2NC(c2cccc(O)c2)N1c1ccccc1 (stereo unspecified)	nt	-5	42*	0	-1	129*	107*
Oc1ccccc1Cn1c(-c2ccccc2O)nc2ccccc21	-22	1	15	-1	4	nt	nt
COc1ccc(CCNC(=O)c2cc3c(=O)n4ccccc4nc3n(Cc3ccco3)c2=N)cc1OC	-3	1	-2	-1	-3	nt	nt
SMILES	FadD28 FP inh	Rv3671c protease	FBA Mtb inh	Mtb BioA inh	GDH-TPI counter-1	Mtb FBA inh conf	GDH-TPI counter-2
COc1ccc(CC(=O)Nc2ccc(N(C)C)c3ccccc23)cc1	-4	0	34*	-1	3	+	128*
c1ccc2sc(Nc3nc4cc5c(cc4s3)OCO5)nc2c1	0	3	29*	15	16	2	-3
Cc1cc(=O)oc2cc(OCC(=O)OCC(=O)N3CCC(C)CC3)ccc12	-1	6	42*	nt	10	182*	131*
C[C@@H]1CCCCO[C@H](CN(C)C(=O)NC2CCCCC2)[C@H](C)CN([C@H](C)CO)C(=O)c2cc(NS(=O)(=O)c3ccc(F)cc3)ccc2O1	nt	nt	nt	1	nt	nt	nt
COc1ccc2cc(/C(C)=N/NC(=O)c3cc(-c4cccnc4)nc4ccccc34)ccc2c1	-2	-5	34*	nt	12	105*	89*
CS(=O)(=O)c1ccc2nc(NC(=O)c3ccccc3Br)sc2c1	-1	6	0	0	21	nt	nt
Cc1ccc2nc(C3CCCCC3)c(Cc3ccccc3)n2c1	-5	nt	28*	6	nt	3	-3
COc1ccc2nc(N/C(N)=N/S(C)(=O)=O)nc(C)c2c1	-3	-1	53*	0	-1	+	+
CO[C@H]1CN(C)C(=O)c2cc(NC(C)=O)ccc2OC[C@@H](C)N(C(=O)c2cccnc2)C[C@@H]1C	nt	nt	nt	-2	nt	nt	nt
COc1ccc(OC)c(/C=N/NC(=O)CCc2c(C)n[nH]c2C)c1	-1	6	78*	-3	5	95*	89*
CCN(CC)CCN1C(=O)C(=O)/C(=C(/O)c2ccc(Cl)cc2)C1c1ccncc1 (stereo unspecified)	-2	nt	3	nt	11	nt	nt
Cc1cc(C)nc(Nc2ccc(N3CCOCC3)cc2)n1	-2	7	5	nt	7	nt	nt
Cc1ccc(N2NC(=O)/C(=C/c3ccc(-c4ccc(Cl)c(C(=O)O)c4)o3)C2=O)cc1C	0	7	1	-1	-3	nt	nt
C/C(=N\NC(=O)c1ccc(NS(=O)(=O)c2cccs2)cc1)c1ccccn1	nt	3	nt	nt	nt	nt	nt
OCc1nc2nc(Cl)c(Cl)nc2[nH]1	1	-4	11	-3	27	nt	nt
O=C(C[C@H]1C[C@H]2c3cc(NC(=O)Nc4ccccc4)ccc3O[C@H]2[C@@H](CO)O1)NCc1ccncc1	nt	nt	nt	-1	nt	nt	nt
CO[C@H]1CN(C)C(=O)c2cc(NC(=O)Cc3ccccc3)ccc2OC[C@H](C)N(C(C)=O)C[C@H]1C	nt	nt	nt	1	nt	nt	nt
C[C@@H]1CN([C@@H](C)CO)C(=O)c2cc(NS(=O)(=O)c3ccc(F)cc3)ccc2O[C@@H]1CN(C)Cc1ccccc1	nt	nt	nt	0	nt	nt	nt
CCNC(=O)Nc1ccc2c(c1)C(=O)N(C)[C@@H]1CC[C@H](CC(=O)NCc3cccc(F)c3)O[C@@H]1CO2	nt	nt	nt	-4	nt	nt	nt
CCNC(=O)NC(=O)COC(=O)c1ccccc1SCC(=O)NC(=O)NCC	0	-10	79*	-2	20	18	8

Screens from PubChem.
